Rv3671c inh: Rv3671c (M. tuberculosis) protease inhibition | inhibition, % at 5.96 µM | 320,000 compounds, 0.048% hits | P9WHR9; in the data active = inhibition above about 38%;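 note: extracellular domain of Rv3671c used as enzyme; 0% = enzyme with DMSO and 100% = no enzyme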
Target sequence (P9WHR9 whole entry, looked up, the tested form may be a part): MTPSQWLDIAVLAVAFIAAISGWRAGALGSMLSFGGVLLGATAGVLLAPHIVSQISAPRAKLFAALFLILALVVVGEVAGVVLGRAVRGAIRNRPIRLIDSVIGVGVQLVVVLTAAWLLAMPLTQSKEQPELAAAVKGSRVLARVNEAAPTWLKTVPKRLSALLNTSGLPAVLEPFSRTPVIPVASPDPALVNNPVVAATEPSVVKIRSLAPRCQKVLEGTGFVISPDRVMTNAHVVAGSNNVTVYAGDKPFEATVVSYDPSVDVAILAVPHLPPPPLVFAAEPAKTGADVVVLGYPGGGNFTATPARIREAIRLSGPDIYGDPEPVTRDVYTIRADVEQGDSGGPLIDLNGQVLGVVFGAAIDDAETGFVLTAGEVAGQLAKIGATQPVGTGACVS
RecA splice inh: blocks M. tuberculosis RecA intein splicing; AID 2221; inhibition, % (no concentration beside the values); 290,000 compounds, 0.75% hits; cell-free RecA intein splicing, fluorescence; P9WHJ3; in the data active = inhibition above about 30%;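 note: 0% = vehicle wells and 100% = reference inhibitor control wells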
FBA Mtb inh: inhibits M. tuberculosis FBA enzyme; inhibition, % at 1 µM; 360,000 compounds, 2.3% hits; purified M. tuberculosis FBA, fluorescence read-out; in the data active = inhibition above about 27%;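 note: 0% = vehicle and 100% = reference inhibitor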
BH1578 lux ind: induces V. cholerae light production without autoinducers; V. cholerae BH1578 lux reporter, luminescence, 6 h; activation, % at 18.7 µM; 350,000 compounds, 0.16% hits; AID 588436; in the data active = activation mostly above about 9.7%, no sharp cut-off
GDH-TPI counter: GDH-TPI coupled enzyme inhibition counter-screen | GDH-TPI coupled enzyme counterscreen, NADH absorbance | inhibition, % at 4.8 µM | 360,000 compounds, 1.2% hits | AID 588335; in the data active = inhibition above about 30%;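 note: 0% = DMSO wells and 100% = wells lacking the enzyme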
Mtb UGM inh: Mtb UDP-galactopyranose mutase inhibition; AID 504406; P9WIQ1; purified UGM, fluorescence polarization probe displacement; 320,000 compounds, 0.06% hits; inhibition, % at 10 µM; in the data active = inhibition above about 10%, passing the limit was not always enough
GFP chromophore: counter-screen: blocks GFP chromophore formation. shares compounds with RecA splice inh. cell-free GFP chromophore formation, fluorescence. EC50, µM. 2,100 compounds, 83% hits. AID 434968; call rule not given here
The depositor's hits bear a star. An excerpt weighted towards active compounds, which were near 4.1% of everything screened.

`Cc1ccc(N(NC(=O)C(O)(c2ccccc2)c2ccccc2)C(=O)CCl)cc1` gave Rv3671c inh -7.5, RecA splice inh 65.7*, FBA Mtb inh -1.7, BH1578 lux ind inactive, GDH-TPI counter -4.5, Mtb UGM inh 2.4 and GFP chromophore 7.34*.
Screening O=C(CCl)c1ccc(Cc2ncc(C(F)(F)F)cc2Cl)s1 returned Rv3671c inh 4.9, RecA splice inh 79.2*, FBA Mtb inh -0.1, BH1578 lux ind -3.1, GDH-TPI counter 0.8, Mtb UGM inh 2.3 and GFP chromophore 3.38*.
`CC(=O)N(C1=C(Cl)C(=O)c2ccccc2C1=O)C1CCCCC1` gave Rv3671c inh -68.0, RecA splice inh 92.5*, FBA Mtb inh -0.1, BH1578 lux ind 1.2, GDH-TPI counter 5.4, Mtb UGM inh -0.3 and GFP chromophore 1.28*.
For Cc1ccc(S(=O)(=O)N2CCN(C(=O)CSC(=S)N3CCCC3)CC2)c(C)c1 the results were Rv3671c inh -1.1, FBA Mtb inh 2.9, BH1578 lux ind inactive, GDH-TPI counter 3.9 and Mtb UGM inh 0.1.
`COc1cc(/C=C2/SC(=S)NC2=O)ccc1OS(=O)(=O)c1ccc(C)cc1` gave Rv3671c inh -23.9, RecA splice inh 35.6*, FBA Mtb inh -3.6, BH1578 lux ind inactive, GDH-TPI counter 15.7, Mtb UGM inh -2.0 and GFP chromophore 22.9*.
`CC(=O)Nc1ccc(NC(=O)C2CCCN2C(=O)NCc2ccccc2)cc1` (configuration not stated) gave Rv3671c inh 5.2, RecA splice inh -2.6, FBA Mtb inh 0.7, BH1578 lux ind -0.2, GDH-TPI counter -0.8 and Mtb UGM inh -3.8.
Cc1[nH]n(C)c(=O)c1C(=O)c1c(-c2ccccc2Cl)noc1C was read as Rv3671c inh 3.8, RecA splice inh 74.3*, FBA Mtb inh 2.8, BH1578 lux ind -0.7, GDH-TPI counter 2.3, Mtb UGM inh 2.8 and GFP chromophore 16.6*.
`CC1=CC(=O)C(C(C)=Nc2ccccc2Cl)C(=O)O1` (configuration not stated) gave Rv3671c inh -7.2, RecA splice inh 1.9, FBA Mtb inh -2.3, BH1578 lux ind 2.8, GDH-TPI counter -2.6 and Mtb UGM inh 0.7.
Screening Cc1cc2c(n1-c1ccc(C(=O)O)cc1)CCCCC2 returned RecA splice inh 0.3 and Mtb UGM inh -0.5.
For Nc1nc(SCC(=O)c2ccc(Cl)cc2)c2ncn(C3OC(CO)C(O)C3O)c2n1 (configuration not stated) the results were FBA Mtb inh 0.0, BH1578 lux ind inactive and GDH-TPI counter 11.4.
For O=[N+]([O-])c1ccc(Cl)c(S(=O)(=O)NCCc2ccccn2)c1 the results were Rv3671c inh -1.6, FBA Mtb inh 0.1, BH1578 lux ind -2.0, GDH-TPI counter -1.1 and Mtb UGM inh -0.7.
Cc1ccc(Cn2c(C3CCCN3c3nc(C)cs3)nc3cc(C(=O)NCCCO)ccc32)cc1 (configuration not stated) was read as Rv3671c inh 2.8, RecA splice inh -0.4, FBA Mtb inh -2.4, BH1578 lux ind 0.8, GDH-TPI counter 11.2 and Mtb UGM inh 3.6.
`COc1cccc(/C=C2\SC(=S)N(CCCC(=O)N3CCCC3)C2=O)c1` gave Rv3671c inh -2.9, RecA splice inh 32.9*, FBA Mtb inh -0.2, BH1578 lux ind inactive, GDH-TPI counter 23.2, Mtb UGM inh -0.2 and GFP chromophore >38.
For COc1cc(/C=C2\C(=O)N(CCC#N)N=C2C)ccc1OCC(=O)Nc1ccccc1 the results were Rv3671c inh -210.8, RecA splice inh 78.9*, FBA Mtb inh -1.3, BH1578 lux ind inactive, GDH-TPI counter 0.0, Mtb UGM inh -1.5 and GFP chromophore 5.61*.
`CCc1ccccc1NC(=O)CNC(=O)c1ccc(-n2cncn2)c([N+](=O)[O-])c1` gave Rv3671c inh 6.0, RecA splice inh -5.8, FBA Mtb inh -2.8, BH1578 lux ind 1.4, GDH-TPI counter -3.6 and Mtb UGM inh 0.0.
Screening O=c1cc(-c2ccc(Cl)c(Cl)c2)[nH][nH]1 returned Rv3671c inh -57.5, RecA splice inh 88.2*, FBA Mtb inh -4.2, BH1578 lux ind -0.2, GDH-TPI counter 8.1, Mtb UGM inh -2.8 and GFP chromophore 6.59*.
Screening Cc1[nH][nH]c(=O)c1C(c1ccc(-c2ccc(F)cc2)o1)c1c(C)[nH][nH]c1=O returned Rv3671c inh -131.6, RecA splice inh 96.9*, FBA Mtb inh -8.3, BH1578 lux ind inactive, GDH-TPI counter 4.2, Mtb UGM inh -0.4 and GFP chromophore 0.579*.
`Cn1c(=O)[nH]c(=O)c2c1nc([N+](=O)[O-])n2Cc1ccccc1` gave Rv3671c inh 7.9, RecA splice inh 62.3*, FBA Mtb inh 3.1, BH1578 lux ind -0.3, GDH-TPI counter 14.6, Mtb UGM inh 0.0 and GFP chromophore 17.4*.
Screening N#CC(c1ccccc1)c1cnccn1 (configuration not stated) returned Rv3671c inh -1.2, RecA splice inh 33.3*, FBA Mtb inh 1.7, BH1578 lux ind inactive, GDH-TPI counter -13.5, Mtb UGM inh 0.9 and GFP chromophore >38.
Screening COC(CN(C(=O)CCl)C(C(=O)NC1CCCCC1)c1ccc(Cl)cc1)OC (configuration not stated) returned Rv3671c inh 0.2, RecA splice inh 35.4*, FBA Mtb inh -0.9, BH1578 lux ind inactive, GDH-TPI counter -11.2, Mtb UGM inh -1.2 and GFP chromophore 34*.
Cc1cc(C)nc(NS(=O)(=O)c2ccc(NC(=O)c3ccccc3Br)cc2)n1 was read as FBA Mtb inh 0.7, BH1578 lux ind inactive and GDH-TPI counter -0.9.
Screening COC(=O)c1[nH]c(=O)c2ccccc2c1O returned Rv3671c inh -28.8, RecA splice inh 80.8*, FBA Mtb inh 4.2, BH1578 lux ind 14.6, GDH-TPI counter 17.9, Mtb UGM inh 2.7 and GFP chromophore 14.6*.
Screening O=C1C=C(N2CCOCC2)c2ccccc2C1=O returned Rv3671c inh -159.8, RecA splice inh 96.8*, FBA Mtb inh -4.8, BH1578 lux ind 0.4, GDH-TPI counter 17.4, Mtb UGM inh -0.5 and GFP chromophore 0.557*.
For COC(=O)c1cccc2c1NC(=O)C2=O the results were Rv3671c inh -13.0, RecA splice inh 6.1, FBA Mtb inh 0.7, BH1578 lux ind inactive, GDH-TPI counter 10.3 and Mtb UGM inh 2.1.
Cc1ccc(Sc2ncnc3onc(C)c23)cc1 was read as Rv3671c inh 4.6, RecA splice inh 40.5*, FBA Mtb inh -3.3, BH1578 lux ind 3.6, GDH-TPI counter 0.0, Mtb UGM inh 5.9 and GFP chromophore >38.
Screening CCOc1ccc(C(=O)NCC(c2ccco2)N2CCOCC2)cc1 (configuration not stated) returned Rv3671c inh 7.9, RecA splice inh -1.0, FBA Mtb inh -2.0, BH1578 lux ind -0.4, GDH-TPI counter 6.7 and Mtb UGM inh 0.3.
C(=N\Nc1nc2ccccc2[nH]1)/c1ccccc1 was read as Rv3671c inh 8.8, RecA splice inh -15.6, FBA Mtb inh -0.4, BH1578 lux ind -0.7, GDH-TPI counter 15.0 and Mtb UGM inh -2.8.
